Tau fibril FP = qHTS for Inhibitors of Tau Fibril Formation, Fluorescence Polarization; Microtubule-associated protein tau (Homo sapiens), P10636; K18 P301L tau heparin fibrillization, Alexa594 FP, 6 h; Potency, µM (highest dose often 57.7 µM), for inactives: at the top dose activity, negative = inhibition, actives largely listed as inhibitors; hit rate 0.39% among 280,000; AID 1468, 2008; also: potency is read from the fitted curve at half-maximal effect; nearly all actives have a fitted effect of over 55% in size
Target sequence (P10636 561-689 P618L limits assumed): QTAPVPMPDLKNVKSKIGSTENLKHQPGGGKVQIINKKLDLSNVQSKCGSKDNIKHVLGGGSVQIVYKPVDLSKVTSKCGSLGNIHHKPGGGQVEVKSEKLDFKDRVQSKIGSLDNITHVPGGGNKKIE
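Compound effects on tau fibrillization are measured by Alexa 594 fluorescence polarization (ex 555, em 632 nm). K18 P301L tau is used at 15 uM with 0.24 uM labeled tracer, and 20 uM heparin induces aggregation over 6 hr at 37 C.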
Sfp PPTase inh = qHTS Assay for Inhibitors of Bacillus subtilis Sfp phosphopantetheinyl transferase (PPTase). Biochemical Sfp PPTase activity, qHTS. Potency, µM, for inactives: largest response in the series, negative = inhibition, usual class: inhibitors. AID 1490, 2009. 4'-phosphopantetheinyl transferase ffp (Bacillus subtilis), Q9F4F7. hit rate 3.5% among 310,000;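 also: the enzyme is Sfp with the accession as filed and its product quenches rhodamine fluorescence; potency is read from the fitted curve at half-maximal effect; 0% = enzyme reaction without inhibitor and -100% = no enzyme wells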
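Fluorescence-quenching assay with 15 nM Sfp, 5 uM rhodamine-CoA and 12.5 uM BHQ-2-labelled ybbR peptide in pH 7.6 Hepes/MgCl2 buffer. Enzyme was pre-incubated with compound for 15 min at room temperature. Rate was taken from the 30-min fluorescence change (525/598 nm).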
Tau fluor cs = Counterscreen qHTS for Inhibitors of Tau Fibril Formation, Fluorescence Polarization | tau K18 P301L Alexa594 fluorescence, heparin fibrillization | Potency, µM (doses to about 57.7 µM), inactives show top-dose activity change, negative = decrease | hit rate 0.93% among 280,000 | AID 1463, 2008; also: potency is read from the fitted curve at half-maximal effect; nearly all actives have a fitted effect of over 55% in size
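Human K18 P301L tau (15 uM unlabeled plus 0.24 uM Alexa 594-labeled, final) in 100 mM sodium acetate pH 7 was mixed with compound and 20 uM heparin and incubated 6 hr at 37 C.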
Coupling enz = qHTS Assay for Inhibitors of Fructose-1,6-bisphosphate Aldolase from Giardia Lamblia: Coupling assay counterscreen; activity change, negative = inhibition, % at 58.2 µM, hits read low; coupling enzyme system counterscreen, AmpLite Red fluorescence; hit rate 0.67% among 290,000; AID 2472, 2010; in the data active = activity change below about -30%
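Counterscreen lacking aldolase: glyceraldehyde-3-phosphate coupling-enzyme reagent preincubated 10 min at RT with compound (at 57.5 uM final), then substrate/coupling system with AmpLite Red added; fluorescence read at 525/598 nm after 20 min RT.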
Tau fibril ThT = qHTS for Inhibitors of Tau Fibril Formation, Thioflavin T Binding; recombinant tau K18 P301L, heparin-induced fibrillization, ThT fluorescence; Potency, µM (top dose mostly 57.4 µM), for the others: at the highest dose activity, negative = inhibition, most hits filed as inhibitors; hit rate 2.1% among 270,000; AID 1460, 2008; also: potency is read from the fitted curve at half-maximal effect; nearly all actives have a fitted effect of over 55% in size
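Fibril formation assay: tau K18 P301L at 15 uM with trace Alexa 594 label, heparin inducer 20 uM, pH 7 sodium acetate buffer, 37 C for 6 hr; endpoint ThT signal.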
G9a inh = qHTS Assay for Inhibitors of Histone Lysine Methyltransferase G9a; Histone-lysine N-methyltransferase EHMT2 (Homo sapiens), Q96KQ7; G9a H3K9 monomethylation, AlphaScreen, 2 h; Potency, µM (highest dose often 102 µM), without a hit: at the top dose activity, negative = inhibition, most hits filed as inhibitors; hit rate 8.8% among 350,000; also: potency is read from the fitted curve at half-maximal effect; nearly all actives have a fitted effect of over 75% in size
Target sequence (Q96KQ7 913-1193 limits assumed): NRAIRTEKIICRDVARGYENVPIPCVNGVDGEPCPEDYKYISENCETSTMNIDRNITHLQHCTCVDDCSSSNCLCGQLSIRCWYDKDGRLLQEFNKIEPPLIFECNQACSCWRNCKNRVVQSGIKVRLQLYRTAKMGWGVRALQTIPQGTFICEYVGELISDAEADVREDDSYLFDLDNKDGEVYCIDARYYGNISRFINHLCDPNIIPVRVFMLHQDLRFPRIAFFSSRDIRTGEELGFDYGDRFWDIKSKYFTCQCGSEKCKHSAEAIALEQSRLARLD
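Readings reflect AlphaScreen signal from monomethyl-H3K9 antibody detection. HMT at 20 nM; substrate b-H3K9 500 nM; cofactor SAM 20 uM; 2 h RT reaction; compounds tested as titrations in qHTS with 15 min preincubation.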
An asterisk follows results filed as active; ? = inconclusive; . = not tested or not shown; [ ] = another dose, or the depositor's remark. Most compounds without a hit are left out; they make up all but 11% or so of the library. Unless noted, calls follow the shape of the dose curve; as a rule, active = well fitted curve in the direction sought with a large enough effect; inconclusive = small, poorly fitted or top-dose-only effect, or another doubt; inactive = no such curve, though single readings can be large; an effect the other way counts as inactive or inconclusive. Unless noted, % is scaled to controls: 0 for no effect and ±100 for the full control effect.

SMILES | Tau fibril FP | Sfp PPTase inh | Tau fluor cs | Coupling enz | Tau fibril ThT | G9a inh
O=C(CN(Cc1ccco1)C(=O)c1ccc(N2CCCC2=O)cc1)Nc1ccccc1C(F)(F)F | . | . | . | . | . | -5%[59 µM]
CC(C)(C)OC(=O)N1CCN(C(=O)c2[nH]cnc2C(=O)NCc2ccccc2)CC1 | . | . | . | . | . | 12%[0.501 µM]
CCC(=O)N1CCN(c2ccc(NC(=O)c3cc4ccccc4o3)cc2Cl)CC1 | 5% | -2% | ? | -28 | ? | -4%[59 µM]
O=C(CSc1nccn1Cc1ccc(Cl)cc1)Nc1ccc2c(c1)OCO2 | 6% | . | -25% | . | -4% | 18µM*
CCOC(=O)C1CCCCN1Cc1ccc(C(F)(F)F)cc1 (stereo not drawn) | -5% | ? | -11% | 0 | -15% | 8.9µM*
CCN1CCN(CC(=O)N/N=C/c2cc(Br)cs2)CC1 | . | 79µM* | . | -2 | . | .
Cc1ccc(CN2CCCn3nc(C(=O)NCCN(C)C)cc3C2=O)cc1 | 9% | . | 3% | . | 2% | -14%[12.7 µM]
NC(=O)C1CCN(C(=O)C2c3ccccc3C(=O)N3CCc4ccccc4C23)CC1 (stereo not drawn) | 1% | ? | 4% | -22 | 11% | 79µM*
Cc1cc(C)cc(NC(=O)C2CCN(C(=O)[C@@H]3Cc4ccccc4CN3)CC2)c1 | . | 3% | . | 2 | . | 50µM*
O=C(CC1N=C2c3ccccc3N=C(SCc3ccc(F)cc3)N2C1=O)NCc1ccco1 (stereo not drawn) | -11% | ? | -14% | 2 | ? | -19%[59 µM]
COc1cc2c(cc1OC)C1=C(C#N)CC/C(=N\S(=O)(=O)c3ccccc3)N1CC2 | 2% | -12% | -13% | -2 | -12% | 79µM*
COc1ccccc1N1CCN(C(=O)C2CCN(S(=O)(=O)c3cccs3)CC2)CC1 | -4% | . | -11% | . | -4% | 14%[59 µM]
Cc1ccccc1-c1cc(C(=O)Nc2sc(C(=O)OC(C)C)c(C)c2C#N)c2ccccc2n1 | -4% | 40µM* | -24% | 11 | ? | 45µM*
C=CCn1c(O)c(N=Nc2ccccc2O)c2ccccc21 | . | . | . | . | . | -15%[2.33 µM]
Cc1ccc(/C=N/NC(=O)CNC(=O)Cc2ccccc2)o1 | 2% | -1% | 2% | 1 | 4% | ?
COC(=O)C(C)Sc1ncnc2c1nnn2-c1ccc(F)cc1 (stereo not drawn) | 10% | 6% | 1% | 0 | ? | 43%
CCCC(=O)N(Cc1cc(=O)[nH]c2ccccc12)c1ccc(OC)cc1 | . | -2% | . | 0 | . | ?
CCCN=C1N/C(=C\c2ccco2)C(=O)N1c1ccccc1 | -3% | ? | -11% | 1 | ? | ?
CCOC(=O)c1c(C2COc3ccccc3O2)csc1NC(=O)c1ccco1 (stereo not drawn) | ? | ? | -19% | -4 | ? | 1.6µM*
O=c1c(-n2cncn2)c[nH]n1-c1cccc(Cl)n1 | -5% | 56µM* | -1% | -1 | ? | ?
COc1ccc(/C=C/C(=O)c2cc(Br)ccc2OC(=O)c2ccco2)cc1OC | 3% | -10% | -3% | -1 | -3% | ?
CC(C)c1ccc(/C=N/n2c(COc3ccccc3)n[nH]c2=S)cc1 | . | -22% | . | 2 | . | 50µM*
CCCC[C@H](CC)CN1CN(C[C@@H](CC)CCCC)CC(C)(N)C1 | . | 10% | . | -1 | . | -25%[21.5 µM]
Cc1cccc(-n2c(N)cc(=O)[nH]c2=S)c1 | 2% | -4% | -1% | -1 | -3% | 50µM*
C=CCc1cc(/C=C/c2nc(O)c([N+](=O)[O-])c(=O)[nH]2)cc(OC)c1O | 6% | -7% | -10% | -2 | ? | 50µM*
SMILES | Tau fibril FP | Sfp PPTase inh | Tau fluor cs | Coupling enz | Tau fibril ThT | G9a inh
O=C(CSc1nncc2ccccc12)Nc1ccccc1 | . | 7% | . | 1 | . | ?
S=C(NCc1ccncc1)Nc1ccc(Cl)c(Cl)c1 | ? | 7% | -20% | 4 | 11% | 29%[59 µM]
Cc1cc(OCC(=O)N(Cc2ccc(N(C)C)cc2)CC2CCCO2)ccc1Cl (stereo not drawn) | 8% | . | -21% | . | -17% | 13µM*
CCOc1ccc(NC(=O)Cn2ncc3c2-c2cc(C)ccc2OC3)cc1 | -8% | . | -17% | . | 4% | 16%[59 µM]
CCN1/C(=C\C(=S)Nc2ccccc2)Sc2ccccc21 | ? | 20µM* | ? | -2 | 7.9µM* | ?
CC(=O)Nc1cccc(C(=O)/C=C/c2ccc(/C=C/C(=O)c3cccc(NC(C)=O)c3)cc2)c1 | -11% | 3% | ? | 3 | ? | 1%[59 µM]
Cc1ccc(C(=O)O)cc1NS(=O)(=O)c1ccc2c(c1)oc(=O)n2C | . | 9% | . | 1 | . | -1%
O=C(Cn1c(=O)n(-c2ccccc2)c(=O)c2ccc(C(=O)NCc3ccc4c(c3)OCO4)cc21)Nc1ccc(F)c(Cl)c1 | 25µM* | . | -25% | . | 6% | 12%[59 µM]
CSc1nc2sc3c(c2c(=O)n1-c1ccccc1)CCC(C(C)(C)C)C3 (stereo not drawn) | 2% | . | -5% | . | -14% | -22%[59 µM]
CCOc1ccccc1NC(=O)c1c(NC(=O)c2ccccc2C)sc2c1CCC(C)C2 (stereo not drawn) | -5% | . | -11% | . | ? | 14µM*
O=P(C(=NCCO)NO)(N1CCOCC1)N1CCOCC1 | . | 21% | . | -1 | . | 0%[0.501 µM]
O=C1c2ccccc2CC[C@H]1CNCCc1ccc(O)cc1 | 13% | ? | 5% | 1 | ? | .
Cc1ccc(C(C[N+](=O)[O-])n2nc(C)cc2C)cc1 (stereo not drawn) | -2% | -26% | -4% | 2 | -15% | ?
Fc1ccc(C2c3cccn3CCN2C(=S)Nc2cccc(Br)c2)cc1 (stereo not drawn) | ? | 6% | ? | -7 | ? | 71µM*
COc1ccc(OC)c(CNC(=O)NCc2noc3ccc(C)cc23)c1 | -2% | . | -19% | . | -9% | 24%[59 µM]
Cn1c(C(=O)N2CCN(C(=O)c3ccco3)CC2)cc2c(=O)n3ccccc3nc21 | -2% | 20µM* | -3% | -6 | -3% | ?
COc1cccc(-c2nnc(-c3ccco3)o2)c1 | -2% | 6% | 4% | 3 | 3% | -8%
Cc1ccc(OCCC(=O)N2CCN(c3ccc(O)cc3)CC2)cc1 | -4% | 56µM* | -28% | -4 | ? | 11µM*
N#CC1=C(N)SC(N)=C(C#N)C1c1cccc(O)c1 | ? | 79µM* | -23% | -32* | ? | ?
C[n+]1cc[nH]c1SCC(=O)c1ccc(Cl)cc1 | -6% | ? | 6% | 2 | -4% | 32µM*
COC(=O)CC1c2ccccc2C(Cc2ccc(OC)cc2)C(C)N1C(=O)OC (stereo not drawn) | 2%[11.6 µM] | -6% | 8%[11.6 µM] | 0 | 13%[11.5 µM] | .
Cc1ccccc1N1CCN(Cc2cccc(C(=O)O)c2)CC1 | 3% | 10% | 4% | -1 | 3% | 9%
